Reference: PubChem BioAssay
The source made the active and inactive calls. No rule for the calls is given here.

These compounds were tested against Pantothenate synthetase (Mycobacterium tuberculosis (strain ATCC 25618 / H37Rv)) (UniProt P9WIL5) (assay: Recombinant Mtb pantothenate synthetase (PanC) inhibitors, coupled enzyme, confirmatory (AID 375;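 also: 0% = full reaction with vehicle and 100% = no enzyme background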)). Conditions: coupled enzyme assay; at 10 µM, active compounds read high.
Chain of Pantothenate synthetase (Mycobacterium tuberculosis (strain ATCC 25618 / H37Rv)) (P9WIL5 whole entry, looked up): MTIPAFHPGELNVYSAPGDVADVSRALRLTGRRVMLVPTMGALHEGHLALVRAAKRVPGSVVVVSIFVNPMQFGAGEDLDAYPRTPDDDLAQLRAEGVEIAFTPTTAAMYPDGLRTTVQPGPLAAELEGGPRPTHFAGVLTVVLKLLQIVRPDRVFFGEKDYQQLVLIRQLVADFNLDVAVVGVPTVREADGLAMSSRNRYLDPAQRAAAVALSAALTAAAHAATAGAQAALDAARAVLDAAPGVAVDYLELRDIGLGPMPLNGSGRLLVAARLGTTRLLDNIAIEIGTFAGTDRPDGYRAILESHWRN

Row | SMILES | inhibition
1 | COc1cccc(S(=O)(=O)Nc2ccc(C(=O)N3CCN(C(=O)c4ccco4)CC3)cc2)c1 | 0% (inactive)
2 | S=C(N=Nc1ccccc1)NNc1ccccc1 | 0% (inactive)
3 | Nc1nc2c(ncn2COCCO)c(=O)[nH]1 | 0% (inactive)
4 | CCOc1ccc2c(c1)sc1nc(C(=O)OC)cc(=O)n12 | 0% (inactive)
5 | CC1CCN(S(=O)(=O)c2ccc3[nH]c(=O)cc(C(=O)O)c3c2)CC1 | 0% (inactive)
6 | CC[C@]1(O)CC2CN(CCc3c([nH]c4ccccc34)[C@@](C(=O)OC)(c3cc4c(cc3OC)N(C=O)[C@H]3[C@@](O)(C(=O)OC)[C@H](OC(C)=O)[C@]5(CC)C=CCN6CC[C@]43[C@@H]65)C2)C1 (stereo not given in full) | 1% (inactive)
7 | O=C(c1ccco1)N1CCN(CC2CC3C=CC2C3)CC1 (stereo not given) | 7% (inactive)
8 | CC(C)(C)Nc1nc(NC(C)(C)C)nc(-n2ccnc2)n1 | 0% (inactive)
9 | Cc1ccc(C)c(NC(=O)c2ccc3c(c2)N(Cc2ccc(F)cc2)C(=O)CS3=O)c1 (stereo not given) | 0% (inactive)
10 | CCc1nn2c(N3CCOCC3)cc(C)nc2c1-c1ccc(F)cc1 | 0% (inactive)
11 | COc1ccccc1N1CCN(C(=O)CN(Cc2ccc(Cl)cc2)S(C)(=O)=O)CC1 | 3% (inactive)
12 | COc1ccc2c(c1)CCc1c(C(=O)N3CCCc4ccccc43)noc1-2 | 4% (inactive)
13 | O=C(CN1c2cccc3cccc(c23)S1(=O)=O)N1CCOCC1 | 0% (inactive)
14 | CCSc1nncn1/N=C/c1ccc(OC)c(OC)c1 | 4% (inactive)
15 | CCOC(=O)c1nnn(-c2nonc2NC(C)=O)c1C | 8% (inactive)
16 | c1ccc(-c2cc(N3CCCCC3)ncn2)cc1 | 0% (inactive)
17 | O=C(c1ccco1)N1CCN(CC(=O)N(C2CCCCC2)C2CCS(=O)(=O)C2)CC1 (stereo not given) | 2% (inactive)
18 | CCCn1c(C)nc2c(c1=O)c1nc3ccccc3nc1n2CCc1ccccc1 | 4% (inactive)
19 | COc1ccc(Nc2nc(-c3sc(N)nc3C)cs2)cc1 | 3% (inactive)
20 | CCOC(=O)c1c(C)[nH]c(C(=O)COC(=O)C2CC2C)c1C (stereo not given) | 0% (inactive)

Row | SMILES | inhibition
21 | COc1cccc(OCCSc2nnc3sc4ccccc4n23)c1 | 0% (inactive)
22 | CN(C(=O)C1CCOC1)c1nnc(-c2cccnc2)s1 (stereo not given) | 0% (inactive)
23 | COc1cccc(-c2noc(-c3cccs3)n2)c1 | 1% (inactive)
24 | COc1ccccc1OCCCCNCCO | 0% (inactive)
25 | COc1cc(C)c(-c2cc(C(=O)O)c(C)o2)cc1C(C)C | 0% (inactive)
26 | O=C(CN(C1CCCCC1)S(=O)(=O)c1ccccc1)NCc1cccnc1 | 0% (inactive)
27 | Cc1nc(-c2cnn(-c3ccccc3)c2)c2cc(C)oc2n1 | 2% (inactive)
28 | COc1ccccc1N1CCN(Cc2nc(N)nc(Nc3ccc(C)c(Cl)c3)n2)CC1 | 3% (inactive)
29 | Cc1onc(-c2ccccc2)c1C(=O)N1CCCSC1=Nc1ccccc1 | 6% (inactive)
30 | Cc1cc(C)n(-c2nc3sc4c(c3c3nnc(SC(C)C)n23)CC(C)(C)OC4)n1 | 0% (inactive)
31 | CC(=O)Nc1nc(-c2ccc(Cl)cc2)nc(C)c1C(C)=O | 0% (inactive)
32 | O=C(NC1CCCCC1)C(c1ccco1)N(Cc1cccnc1)C(=O)C1COc2ccccc2O1 (stereo not given) | 2% (inactive)
33 | C=CCn1c(-c2cccs2)nc2nc3ccccc3nc21 | 0% (inactive)
34 | COc1ccc(Cc2nnc(NC(=O)Cc3cccs3)s2)cc1 | 0% (inactive)
35 | COC(=O)c1[nH]c2ccc(C)cc2c1NC(=O)CN1CCCC(C)(C)C1 | 0% (inactive)
36 | CCOC(=O)c1cc2c(=O)n3ccccc3nc2n(CCCOC)c1=NC(C)=O | 1% (inactive)
37 | O=C(NCc1ccccc1)C1CCN(S(=O)(=O)N2CCCCCC2)CC1 | 2% (inactive)
38 | Cc1nnc(SCC(=O)Nc2ccc3c4c(cccc24)CC3)n1C | 0% (inactive)
39 | O=C1CN(Cc2ccccc2)C(=NCc2ccco2)S1 | 0% (inactive)
40 | CCOc1ccc(N2CC(C(=O)Nc3ccccc3OC)CC2=O)cc1 (stereo not given) | 0% (inactive)
